Calls of active or inactive are those of the source.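 How the source made its calls, unless noted: active means fluorescence slope higher than the sample average by over 3 SD (cut at about -0.22 in these data, passing the limit was not always enough); inactive means the rest.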
Key:
[1] = inhibitors of TNFa-induced NFkB p65 translocation, primary screen, imaging, HUVEC, MLSMR starter and 10KST1 sets (AID 438;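 active means inhibition above 20% together with a positive visual image hit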;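 further: compound added about 3h40 before a 20 min TNFalpha stimulation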;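 on inhibition: signal is the nuclear over cytoplasmic p65 intensity ratio per well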); settings: HUVEC TNFa-induced p65 nuclear translocation; cell count: measured here: nuclei count (cytotoxicity indicator), at 2.08 µM; inhibition: at 2 µM, stronger effect = higher value, 0% TNFa-plus-vehicle, 100% no-TNFa wells
[2] = inhibitors of mutant huntingtin aggregation, primary screen, imaging, exon1htt(103Q)mCFP cells, high-content imaging (AID 483;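 active means visual image review flags a hit and inhibition of aggregation exceeds 20%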;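 further: compound exposure lasted 3 days before fixation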;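 on nuclei count: percent of the per-plate median nuclei count of sample wells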); settings: exon1htt(103Q)mCFP cell line, aggregate imaging, at 2 µM; inhibition of aggregation: stronger effect = higher value; nuclei count: measured here: cell count, toxicity
[3] = inhibitors of E-selectin induction by TNFa, primary screen, imaging, HUVEC, immunofluorescence, MLSMR starter and 10KST1 sets (AID 487;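 active means visually confirmed hit in the image check and inhibition above 20%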;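 on inhibition: signal is fraction of cell area covered by stained E-selectin grains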;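 on nuclei count: 100% = median nuclei count of all wells on the same plate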); settings: HUVEC TNFalpha-induced E-selectin immunofluorescence imaging, at 2 µM; inhibition: stronger effect = higher value; nuclei count: measured here: cell number, toxicity
[4] = molecular target: Voltage-gated potassium channel subunit beta-2 (Rattus norvegicus) (UniProt P62483); experiment: KvBeta enzyme negative modulators, primary screen, biochemical, NADPH fluorescence (AID 622); settings: recombinant KvBeta, 4-cyanobenzaldehyde reduction, at 10 µM, stronger effect = higher value;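 further: slope of raw intensity against log time taken from 70 to 1610 s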
Voltage-gated potassium channel subunit beta-2 (Rattus norvegicus), sequence (P62483 whole entry, looked up): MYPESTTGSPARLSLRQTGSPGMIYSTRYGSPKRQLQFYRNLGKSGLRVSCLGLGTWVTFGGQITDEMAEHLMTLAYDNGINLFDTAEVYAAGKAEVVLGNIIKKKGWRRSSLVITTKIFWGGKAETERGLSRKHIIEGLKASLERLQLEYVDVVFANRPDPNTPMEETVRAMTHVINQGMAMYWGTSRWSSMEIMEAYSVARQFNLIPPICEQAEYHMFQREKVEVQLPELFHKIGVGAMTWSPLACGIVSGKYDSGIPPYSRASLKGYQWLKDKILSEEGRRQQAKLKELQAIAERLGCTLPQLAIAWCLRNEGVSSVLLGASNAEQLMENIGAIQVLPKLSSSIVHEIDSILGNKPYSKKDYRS

[5] = molecular target: Voltage-gated potassium channel subunit beta-2 (Rattus norvegicus) (UniProt P62483); experiment: KvBeta positive modulators, primary screen, biochemical, NADPH fluorescence (AID 623;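 active means NADPH fluorescence slope more negative than the mean of all samples by about 3 SD, 99.7% confidence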;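 further: fluorescence intensity change per second fitted from 20 to 320 s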); settings: Recombinant KvBeta, NADPH fluorescence decrease slope, 10 min; at 10 µM; stronger effect = lower value
[6] = molecular target: Alpha-2C adrenergic receptor (Homo sapiens) (UniProt P18825); experiment: modulators of alpha2C/GIRK thallium flux, primary screen, cell-based, HEK293 alpha2C/GIRK1/2 (AID 624;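 active means fluorescence slope after compound addition differing from the mean of all screened samples at 99.7% confidence, in either direction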;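 further: slope of fluorescence ratio to pre-addition baseline per second over 15 to 24 s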); settings: thallium flux BTC fluorescence, at 10 µM, actives lie on both sides
Alpha-2C adrenergic receptor (Homo sapiens), sequence (P18825 whole entry, looked up): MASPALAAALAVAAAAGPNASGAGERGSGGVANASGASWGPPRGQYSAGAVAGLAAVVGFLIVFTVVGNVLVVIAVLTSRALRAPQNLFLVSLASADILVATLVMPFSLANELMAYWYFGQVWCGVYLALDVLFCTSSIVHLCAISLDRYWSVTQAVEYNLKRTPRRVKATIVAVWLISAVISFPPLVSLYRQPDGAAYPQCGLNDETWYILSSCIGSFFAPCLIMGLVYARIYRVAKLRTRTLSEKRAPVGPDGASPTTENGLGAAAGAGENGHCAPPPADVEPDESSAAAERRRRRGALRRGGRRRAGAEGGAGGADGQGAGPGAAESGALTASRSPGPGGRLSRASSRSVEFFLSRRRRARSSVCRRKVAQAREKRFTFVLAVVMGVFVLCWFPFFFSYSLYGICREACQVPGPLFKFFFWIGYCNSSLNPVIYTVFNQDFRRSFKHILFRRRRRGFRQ

[7] = inhibitors of Sendai virus-induced IRF3 signaling, primary screen, TLR/RLR signaling modifier project, cell-based, Sendai virus stimulus, luciferase, 10K MLSCN set (AID 602276;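 active means inhibition at or above 50% at 10 µM; inactive means inhibition below 50%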;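 further: firefly luciferase from ISG56 promoter only with Renilla not read in this screen; 0% = Sendai virus plus DMSO and 100% = medium plus DMSO without virus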); settings: HEK293 RL24 IRF3 luciferase reporter, at 10 µM, stronger effect = higher value
[8] = inhibitors of poly I:C-induced TLR3 signaling, primary screen, cell-based, poly I:C stimulus, luciferase, 10K MLSCN set (AID 602277;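 active means inhibition of the reporter signal at or above 50%; inactive means inhibition below 50%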); settings: HEK293-TLR3 RL24 IRF3 luciferase reporter, at 10 µM, stronger effect = higher value

Row | SMILES | cell count [1] | inhibition [1] | inhibition of aggregation [2] | nuclei count [2] [%] | inhibition [3] | nuclei count [3] [%] | fluorescence slope [4] | NADPH fluorescence slope [5] | slope [6] | inhibition [7] | inhibition [8]
1 | COc1ccc(C(CNC(=O)c2ccc(OCC3CCCO3)cc2)N2CCOCC2)cc1 (stereo not drawn) | 666 | 0.6% (inactive) | -1.9% (inactive) | 86.2 | 7.9% (inactive) | 112 | -0.49 (inactive) | -4e-05 (inactive) | 0.00447 (inactive) | 15.9% (inactive) | 20.4% (inactive)
2 | O=C(CN(C(=O)CCC(=O)Nc1nccs1)c1ccccc1F)NCC1CCCO1 (stereo not drawn) | 343 | -0.8% (inactive) | 6% (inactive) | 87.3 | -19.4% (inactive) | 124 | -0.609 (inactive) | -1.3e-06 (inactive) | 0.00439 (inactive) | 8.97% (inactive) | 15.4% (inactive)
3 | Cc1[nH]nc2c1C(c1ccc(F)cc1)C1=C(CC(C)(C)CC1=O)N2 (stereo not drawn) | 561 | -30.6% (inactive) | 4.4% (inactive) | 98.7 | -52.8% (inactive) | 102 | -0.451 (inactive) | -8.1e-06 (inactive) | 0.00591 (inactive) | 10.5% (inactive) | 32.3% (inactive)
4 | CC(NC(=O)c1cc2c(=O)n(C)c3ccccc3c2n1C)c1ccc2c(c1)OCCO2 (stereo not drawn) | 798 | -4.4% (inactive) | 3.3% (inactive) | 139 | -41.1% (inactive) | 107 | -0.623 (inactive) | -2.2e-05 (inactive) | 0.00677 (inactive) | 4.73% (inactive) | 4.98% (inactive)
5 | Cc1ccccc1NC(=O)C1CCCN(S(=O)(=O)c2cnc[nH]2)C1 (stereo not drawn) | 726 | -11% (inactive) | 21.2% (inactive) | 109 | -26.7% (inactive) | 124 | -0.564 (inactive) | -2e-05 (inactive) | 0.0067 (inactive) | 10.6% (inactive) | 32.6% (inactive)
6 | COC(=O)Nc1sc2c(c1C(=O)N1CCOCC1)CCC(C)C2 (stereo not drawn) | 324 | -10.6% (inactive) | -10.8% (inactive) | 118 | 2.3% (inactive) | 75.2 | -0.409 (inactive) | 6.2e-06 (inactive) | 0.00394 (inactive) | 7.08% (inactive) | -3.14% (inactive)
7 | C=CCSc1nc(N)c2c(C)c(C)sc2n1 | 419 | 3% (inactive) | 29.2% (inactive) | 91.8 | -20.5% (inactive) | 101 | -0.404 (inactive) | 1.5e-05 (inactive) | 0.000164 (inactive) | -7.96% (inactive) | -46.7% (inactive)
8 | Cn1c(SCCN2CCCCC2)nnc1-c1ccccc1Br | 493 | 4.4% (inactive) | 1.1% (inactive) | 70.5 | -13.3% (inactive) | 98.3 | -0.509 (inactive) | -3.5e-05 (inactive) | 0.00556 (inactive) | 13.4% (inactive) | 13.7% (inactive)
9 | COc1cccc(/C=N/n2c(C)nc3ccccc32)c1OC | 431 | 0.5% (inactive) | 32.5% (active) | 84.3 | -27.6% (inactive) | 123 | -0.391 (inactive) | 3.2e-05 (inactive) | 0.00613 (inactive) | -7.57% (inactive) | -59.7% (inactive)
10 | CS(=O)(=O)N(CC(=O)NCCSCc1cccc(Cl)c1)c1ccc2c(c1)OCO2 | 233 | -4.5% (inactive) | 35.8% (active) | 96.5 | 32.5% (inactive) | 71.4 | -0.528 (inactive) | -5.8e-05 (inactive) | 0.00685 (inactive) | -12% (inactive) | 1.85% (inactive)
11 | COc1ccc(S(=O)(=O)Cc2ccc(C(=O)NCCc3ccc(S(N)(=O)=O)cc3)o2)cc1 | 686 | 0.6% (inactive) | 41.2% (active) | 71.5 | -51.1% (inactive) | 114 | -0.561 (inactive) | -2.1e-05 (inactive) | 0.00625 (inactive) | 9.1% (inactive) | 28.2% (inactive)
12 | CCN(C(=O)c1c(OC)cccc1OC)c1nnc(-c2cccnc2)s1 | 892 | 3.3% (inactive) | -35.8% (inactive) | 105 | -49.6% (inactive) | 137 | -0.336 (inactive) | -3.4e-05 (inactive) | 0.00467 (inactive) | 8.32% (inactive) | 18.6% (inactive)
13 | Cc1cc(C)c(NC(=O)CSc2nnc(-c3ccncc3)n2Cc2ccco2)c(C)c1 | 412 | -5% (inactive) | -19.2% (inactive) | 111 | -107% (inactive) | 113 | -0.335 (inactive) | -3.5e-05 (inactive) | 0.00447 (inactive) | 5.1% (inactive) | 10.2% (inactive)
14 | CCc1ccccc1NC(=O)c1ccoc1C | 399 | 2.4% (inactive) | 0.7% (inactive) | 97.9 | -12.3% (inactive) | 99.5 | -0.493 (inactive) | -5.8e-05 (inactive) | 0.00456 (inactive) | 13.9% (inactive) | 17.6% (inactive)
15 | O=C(Nc1cccc(O)c1)c1ccccc1 | 474 | 18.5% (inactive) | 6% (inactive) | 98.6 | -32.9% (inactive) | 102 | -0.521 (inactive) | 5e-06 (inactive) | 0.00606 (inactive) | -19.1% (inactive) | -29.4% (inactive)
16 | CCOC(=O)c1ccc2[nH]c3c(c2c1)CN(C)CC3 | 686 | -1.3% (inactive) | 28.7% (inactive) | 73.1 | -29.4% (inactive) | 114 | -0.543 (inactive) | -5.6e-05 (inactive) | 0.00602 (inactive) | 5.79% (inactive) | 21.3% (inactive)
17 | CCOC(=O)c1cnn(-c2sc(C(=O)OCC)c(C)c2C(=O)OCC)c1N | 451 | -1.9% (inactive) | -35.1% (inactive) | 99.7 | -5.8% (inactive) | 115 | -0.517 (inactive) | 2.2e-05 (inactive) | 0.00627 (inactive) | 7.68% (inactive) | -49.4% (inactive)
18 | CCOc1ccc(-c2nnc(SCC(=O)N3CCN(c4ccccc4)CC3)o2)cc1 | 672 | -8.6% (inactive) | 8.1% (inactive) | 101 | -59.7% (inactive) | 109 | -0.559 (inactive) | 2.1e-05 (inactive) | 0.0058 (inactive) | 2.37% (inactive) | 14.8% (inactive)
19 | CCOC(=O)C1=C(O)CCn2c1nc1ccccc12 | 376 | 2% (inactive) | 14.2% (inactive) | 56.5 | -214% (inactive) | 98.6 | -0.504 (inactive) | -0.000164 (inactive) | 0.005 (inactive) | 9.43% (inactive) | -0.0537% (inactive)
20 | CCSc1cc(C2C(C(=O)OC)=C(C)NC3=C2C(=O)CCC3)c(C)o1 (stereo not drawn) | 737 | -6.1% (inactive) | 8.4% (inactive) | 96.3 | -52.7% (inactive) | 129 | -0.593 (inactive) | -2.7e-05 (inactive) | 0.00339 (inactive) | 16.1% (inactive) | 22.6% (inactive)
21 | O=C(CSc1nnc(-c2ccc(Br)o2)n1Cc1ccccc1)c1ccccc1F | 336 | -5.8% (inactive) | 11.9% (inactive) | 87.1 | -35.1% (inactive) | 96.4 | -0.391 (inactive) | -4.8e-05 (inactive) | 0.00522 (inactive) | 6.04% (inactive) | 18.1% (inactive)
22 | CN(C)S(=O)(=O)Nc1ccc(Br)cc1F | 688 | -11.1% (inactive) | 9.4% (inactive) | 103 | -24.9% (inactive) | 100 | -0.439 (inactive) | -8.8e-06 (inactive) | 0.00541 (inactive) | 8.09% (inactive) | 15.9% (inactive)
23 | CC(C)(C)c1nnc(NC(=O)C2CCN(c3ncccn3)CC2)s1 | 547 | -9.2% (inactive) | -2.6% (inactive) | 106 | -13.7% (inactive) | 111 | -0.512 (inactive) | -3.5e-05 (inactive) | 0.00755 (inactive) | 5.09% (inactive) | 31.5% (inactive)
24 | CCNc1ccc(C(=O)OCC)cc1NC(=O)c1cc(S(=O)(=O)N2CCOCC2)ccc1C | 772 | 7.3% (inactive) | 31.2% (inactive) | 93.3 | -81.9% (inactive) | 114 | -0.551 (inactive) | 4.9e-05 (inactive) | 0.00574 (inactive) | -4.65% (inactive) | -25.5% (inactive)
25 | CC(C)N1C(=O)C2C(C(=O)NC3CCCCC3)C3C=CC2(O3)C1C(=O)NC1CCCC1 (stereo not drawn) | 371 | 4.3% (inactive) | 23% (inactive) | 101 | -58.1% (inactive) | 101 | -0.366 (inactive) | 3.1e-05 (inactive) | 0.00675 (inactive) | 8.4% (inactive) | 18.1% (inactive)
26 | Cc1ccccc1OCc1nnc2n1CC(C)S2 (stereo not drawn) | 547 | 6.8% (inactive) | -4.9% (inactive) | 131 | -53.4% (inactive) | 105 | -0.562 (inactive) | -4e-05 (inactive) | 0.00737 (inactive) | 8.61% (inactive) | 13.6% (inactive)
27 | CCC(C)(C(=O)NC1CCCC1)N(C(=O)c1cnccn1)c1c(C)n(C)n(-c2ccccc2)c1=O (stereo not drawn) | 568 | 3.8% (inactive) | 7% (inactive) | 91.3 | 15.6% (inactive) | 89.6 | -0.471 (inactive) | -0.000132 (inactive) | 0.00518 (inactive) | -1.44% (inactive) | 9.08% (inactive)
28 | Cn1c(C(=O)Nc2ccc3c(c2)OCO3)cc2c(=O)n(C)c3ccccc3c21 | 683 | 7% (inactive) | -6.4% (inactive) | 104 | -20.2% (inactive) | 104 | -0.264 (inactive) | -2.8e-06 (inactive) | 0.00554 (inactive) | -13.1% (inactive) | -11.2% (inactive)
